Bioassay records as filed in PubChem BioAssay.
Sampled rows, rich in hits. Any-hit rate of the full collection: about 9.4%.
Pf growth 96h: P. falciparum growth inhibition at 96 hour, primary screen for plastid delayed-death inhibitors. P. falciparum luciferase reporter growth, 96 h. Potency, µM (top dose mostly 28.7 µM), usual class: inhibitors. 6.9% of 320,000 active. AID 504834
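Parasite growth measured via integrated firefly luciferase reporter in P. falciparum. Infected erythrocytes at 2% hematocrit, 0.05% parasitemia final were treated 96 hours at 37 C under 5% CO2, and luminescence was read.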
AMA1 RON2 block: inhibitors of Plasmodium falciparum AMA1-RON2 interaction. AlphaScreen AMA1-biotinylated RON2 peptide binding. Potency, µM (highest dose often 58.2 µM), usual class: inhibitors. 0.2% of 360,000 active; also: nearly all actives have a fitted effect of over 45% in size
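AMA1 (3D7) with his tag at 25 nM final met compounds first, then biotinylated RON2 peptide at 25 nM; detection used donor plus acceptor beads, 10 µg/mL apiece, read by AlphaScreen after 30 min at room temperature.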
SARS PLpro yeast: SARS-CoV PLP inhibition in yeast | S. cerevisiae expressing SARS-CoV PLpro, growth rescue | Potency, µM (top dose mostly 32.9 µM), actives largely listed as activators | 0.19% of 330,000 active; calls by dose curve; also: nearly all actives have a fitted effect of over 55% in size
Pf growth 48h: inhibits P. falciparum growth in the first generation, 48 h | 5.9% of 310,000 active | P. falciparum luciferase growth in erythrocytes, 48 h | Potency, µM (top dose mostly 28.7 µM), most hits filed as inhibitors
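In quantitative HTS format, infected erythrocytes bearing luciferase-reporter parasites were treated for a single generation at 37 C. Luminescence after adding detection reagent served as the growth measure.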
Hits are given with their value; . = inactive; ? = inconclusive; / = not tested or not shown; [ ] = another dose, or the depositor's remark. Unless noted, calls follow the shape of the dose curve; as a rule, active = well fitted curve in the direction sought with a large enough effect; inconclusive = small, poorly fitted or top-dose-only effect, or another doubt; inactive = no such curve, though single readings can be large; an effect the other way counts as inactive or inconclusive.

SMILES	Pf growth 96h	AMA1 RON2 block	SARS PLpro yeast	Pf growth 48h
CSCCCN1CC[C@@H](N2CCN(c3ccccc3F)CC2)[C@H](O)C1	?	.	.	.
Cc1cc(C)c2oc(=O)cc(CN3CCC(C)CC3)c2c1	?	.	.	10µM
COc1cc(/C=C(\C#N)c2nc3ccccc3[nH]2)cc(OC)c1O	.	.	.	?
O=c1cc(CNCCCO)c2ccccc2[nH]1	3.7µM	.	.	.
CCOC(=O)c1ccc2c(c1)C1C=CCC1C(C(=O)OCC)N2 (stereo not drawn)	.	.	.	11.7µM
Cc1ccc(S(=O)(=O)N(CC(=O)NCc2ccncc2)C2CCCCC2)cc1	8.28µM	.	.	?
CC(C)(C)c1ccc(C2=CSC3=NCCN23)cc1	0.262µM	.	.	?
COc1ccc(CC(=O)Nc2cc3oc4ccccc4c3cc2OC)cc1	10.4µM	.	.	.
Cc1cc(N2CCN(c3ccccc3)CC2)n2c(n1)nc1ccccc12	?	.	.	5.9µM
NNC(=O)CNC(c1ccccc1)c1cc(Br)ccc1NC(=O)c1ccccc1Br (stereo not drawn)	.	.	.	8.3µM
COc1cc(/C=N/NC(=O)C(=O)/C=C2\NC3(CCCC3)Cc3ccccc32)ccc1O	?	.[2.32 µM]	.	?
COc1ccc(SC[C@H](Cc2ccccc2)N2CC[C@@H](C(C)(C)C)CCC2=O)cc1	?	.	.	12µM
O=C(c1cccc(Cl)c1)C1CCCN(C(=O)c2ccoc2)C1 (stereo not drawn)	10.4µM	.	.	.
O=S(=O)(/N=C(/Nc1cc(N2CCOCC2)ncn1)c1ccccc1)c1ccccc1	/	.	.	.
COc1ccc(C(CCN(Cc2ccc(OC)c(OC)c2)C(C)=O)c2ccccc2)cc1 (stereo not drawn)	?	.	.	?
COc1cccc(OC)c1C(=O)N1CCOCC1	15µM	.	.	.
N#Cc1ccc(CN2Cc3ccccc3-n3nncc3C2)cc1	/	.	/	/
CCC1=C(OC(=O)N(CC)CC)N2C(=O)OC(=NCC3CC3)[C@]2(Cc2ccccc2)[C@H]2C1=CC[C@H]1C(=O)NC(=O)[C@H]12	7.38µM	.	.	10.4µM
O=C(C1=C[C@H](c2ccc3c(c2)OCO3)C[C@H](OCc2ccc(CO)cc2)O1)N1CCCCCCC1	?	.	.	?
Cn1cc(CN2CCC(O)CC2)c(-c2ccc(Oc3ccccc3)cc2)n1	9.3µM	.	.	.
C=CCn1c(SC(C)C(=O)c2c(N)n(C)c(=O)n(C)c2=O)nnc1-c1ccoc1C (stereo not drawn)	8.28µM	.	.	11.7µM
O=C(c1ccc2c(c1)OCO2)C1CCCN(C2CCN(CCc3ccccc3)CC2)C1 (stereo not drawn)	.	.	.	2.62µM
Cc1ccc(N(C)C(=O)Oc2ccc(C(=O)c3ccc(Cl)cc3)cc2)cc1	4.7µM	.	.	.
Cc1ccc(N2C=Nc3ccc(C)c4nc(C)cc2c34)cc1	.	.	.	9.3µM
CN1CCN(C2=Nc3ccccc3Sc3ccc(Cl)cc32)CC1	.	/	/	?
SMILES	Pf growth 96h	AMA1 RON2 block	SARS PLpro yeast	Pf growth 48h
CC(=O)Nc1ccc(C(=O)Nc2cc(C)on2)cc1	.	.	.	.
S=C(NC1CCCCC1)N1CCN(c2ncccn2)CC1	.	.	.	.
COc1ccc(NC(=O)C[C@H]2C(=O)N(Cc3ccccc3)C[C@@H]2Cc2ccccc2)cc1	/	.	/	/
COC(=O)[C@]12CCCCC=C1N(Cc1ccc3c(c1)OCO3)C(=O)[C@H](CC(=O)N1CCCC1)C2	/	.	/	/
CCOc1cc(CNC(C)C(O)c2ccccc2)cc(Cl)c1OCC (stereo not drawn)	?	.	.	1.47µM
C#CCOCCOCCOCCNc1nc(N2CCN(C(=O)[C@H](CCC(=O)O)n3cc(C(N)CC(C)C)nn3)CC2)nc(N2CCN(C(=O)[C@H](Cc3ccc(O)cc3)n3cc(C(N)CC(C)C)nn3)CC2)n1 (stereo partly drawn)	?	.	.	?
Cc1cccc(OCc2nc(C#N)c(N3CCCC3)o2)c1	?	.	.	.
COc1ccc(C(CNC(=O)c2ccc(NS(=O)(=O)c3ccc(F)c(C)c3)cc2)N2CCOCC2)cc1 (stereo not drawn)	.	.	.	10µM
FC(F)(F)c1cccc(N2CCN(C(=S)NC3CCCC3)CC2)c1	13.1µM	.	.	?
CCOC(=O)C1=C(C)Nc2ncnn2C1c1cc(Br)ccc1F (stereo not drawn)	.	.	.	.
CCN1CCN(Cc2cc(=O)oc3ccc(C)cc23)CC1	.	.	.	.
COc1ccc(CCNCc2ccc(-c3ccccc3)cc2)cc1OC	/	.	/	/
CC1=C(C(=O)NC(C)c2ccc3c(c2)OCCO3)C2(CCC(C)CC2)OC1=O (stereo not drawn)	10.4µM	.	.	?
CC1(C)CC(=O)c2cc(OCC(=O)NCc3cccnc3)ccc2O1	13.1µM	.	.	.
Cc1ccc2c(CN3CCN(S(=O)(=O)c4ccc(Cl)cc4)CC3)cc(=O)oc2c1C	?	.	.	4.15µM
CC1=Nc2ccc(C)c3nc(C)cc(c23)N1c1ccc(C)cc1	/	.	/	/
O=C(NC1CCCCCC1)c1c2c(nc3ccccc13)CCN(Cc1ccccc1)C2	.	.	.	.
CC(=O)Nc1cccc(C(=O)N/N=C/c2ccccc2F)c1	6.57µM	.	.	.
O=C(c1ccncc1)N1CCN(S(=O)(=O)c2ccccc2F)CC1	/	.	.	/
CCc1ccc2oc(=O)cc(CN3CCC(C)CC3)c2c1	2.9µM	.	.	1.3µM
CNC(=S)N1CCN(c2c(F)cc3c(=O)c(C(=O)O)cn(C4CC4)c3c2OC)CC1C (stereo not drawn)	13.1µM	.	.	/
O=C(c1cnn(Cc2ccccc2)c1)N1CCN(S(=O)(=O)/C=C/c2ccccc2)CC1	.	.	.	?
COC(=O)c1ccc(N2CCN(S(=O)(=O)c3c(C)cc(C)cc3C)CC2)c([N+](=O)[O-])c1	?	.	.	12µM
CCN(CC)C(=O)c1ccc(NS(=O)(=O)c2ccc3[nH]c(=O)[nH]c3c2)cc1	8.3µM	.	.	12µM
CSc1ccc(S(=O)(=O)N2CCC(C(=O)NCc3ccccn3)CC2)cc1	12µM	.	.	.
SMILES	Pf growth 96h	AMA1 RON2 block	SARS PLpro yeast	Pf growth 48h
O=C(N/N=C/c1ccccc1[N+](=O)[O-])c1ccncc1	0.165µM	.	.	.
Cc1nccc2c1[nH]c1ccc(Br)cc12	.	.	.	?
O=C(CSc1ccc(Cl)cc1)Nc1ccc(N2CCN(c3ccccc3)CC2)c(F)c1	.	.	.	.
CN(C)CCN1C(=O)c2ccccc2N(C)c2ccccc21	3.01µM	/	/	.
Cc1ccc(CSc2nc3c(c(SCC(=O)O)n2)CCCC3)cc1	.	.	.	.
O=C(C[C@H]1C(=O)N(CCc2ccccc2)C[C@@H]1Cc1ccccc1)Nc1ccccc1	10.4µM	.	.	?
COc1cc(C(=O)NCc2cn3ccccc3n2)cc(OC)c1OC	.	.	.	.
COc1ccc(C(C)=O)c(Oc2ccc(S(=O)(=O)N3CCOCC3)cn2)c1	?	.	.	8.28µM
